# Source: PubChem BioAssay
# Most compounds without a hit are left out; they make up all but 4.3% or so of the library.
# FAS-TE inh = inhibitors of human fatty acid synthase thioesterase domain; P49327; 360,000 tested, 0.67% active; recombinant FAS-TE, OMFH fluorogenic substrate, fluorescence endpoint; inhibition, % at 15 µM;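 active means compounds whose normalised, plate-corrected inhibition of enzyme fluorescence in the single-dose primary screen is 50% or more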;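 further: 0% = DMSO with enzyme and 100% = substrate without enzyme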
# ADAM17 inh = inhibitors of human ADAM17; P78536; recombinant ADAM17, EDANS/DABCYL FRET peptide cleavage; inhibition, % at 6.95 µM; 370,000 tested, 0.83% active;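 active means inhibition above the mean of compounds lying between control limits plus 3 SD, set per campaign, cut at about 8.5% in these data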;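 further: 0% = DMSO-only wells as the low control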
# NR3A LBD binder = modulators (binders) of human NR3A ligand-binding domain; NR3A LBD differential scanning fluorimetry, Tm shift; 0% = protein alone, 100% = glycine-bound protein; Tm shift relative to glycine control, % at 25 µM; 340,000 tested, 2.5% active; AID 1259313;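 active means melting temperature shift of at least 10% of the positive control shift, at one fixed dose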
# ADAM10 inh = ADAM10 inhibition, QFRET primary screen. O14672. recombinant ADAM10, EDANS/DABCYL FRET peptide cleavage, 3 h. inhibition, % at 7 µM. 370,000 tested, 0.62% active;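 active means inhibition above a per-campaign cutoff equal to the mean of compounds falling between control-based bounds plus 3 SD, cut at about 20% in these data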;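 further: 0% = DMSO wells while the 100% control is not disclosed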
# sPLA2-III inh = Inhibits HGIII-sPLA2 liposome hydrolysis, primary screen | Q9NZ20 | QFRET BODIPY PC-A2 liposome hydrolysis, fluorescence | inhibition, % at 12.2 µM | 370,000 tested, 0.56% active;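 active means inhibition above mean plus 3 SD of compounds lying within the high and low control bounds, cut at about 19% in these data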;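 further: 0% = median of test compound wells and 100% = no enzyme DMSO wells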
# Target sequence (Q9NZ20 whole entry, looked up): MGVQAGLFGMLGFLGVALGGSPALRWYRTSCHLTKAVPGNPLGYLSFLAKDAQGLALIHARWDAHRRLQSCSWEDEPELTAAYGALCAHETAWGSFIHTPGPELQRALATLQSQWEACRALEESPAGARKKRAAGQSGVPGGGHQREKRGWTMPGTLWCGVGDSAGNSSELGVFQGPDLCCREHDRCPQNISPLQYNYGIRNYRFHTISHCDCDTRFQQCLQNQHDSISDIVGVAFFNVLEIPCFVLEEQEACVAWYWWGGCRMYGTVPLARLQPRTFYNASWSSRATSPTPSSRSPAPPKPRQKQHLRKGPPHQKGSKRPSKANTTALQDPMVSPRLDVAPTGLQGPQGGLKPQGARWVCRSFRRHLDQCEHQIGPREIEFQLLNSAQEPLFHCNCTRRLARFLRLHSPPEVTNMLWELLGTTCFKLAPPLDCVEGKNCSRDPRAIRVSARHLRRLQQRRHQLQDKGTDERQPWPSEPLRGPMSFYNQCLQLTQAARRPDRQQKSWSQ
# FAS-TE conf = FAS thioesterase (human) inhibition, confirmation. AID 624325. recombinant FAS-TE, OMFH fluorogenic substrate, fluorescence. 2,300 tested, 45% active. inhibition, % at 15 µM. shares compounds with FAS-TE inh;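 active means compounds inhibiting the enzyme by at least 50% at 15 µM in any one of the replicates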;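 further: 0% = enzyme with DMSO only and 100% = wells lacking enzyme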
# ADAM10 confirm = confirmation of inhibitors of human ADAM10; AID 743208; ADAM10 QFRET peptide cleavage, EDANS fluorescence; inhibition, % at 6.95 µM; 2,100 tested, 1% active; shares compounds with ADAM10 inh;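 active means inhibition above about 20% chosen separately for each screening run, limit read from the data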;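 further: 0% = DMSO wells and 100% = marimastat wells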
# ADAM17 counter = ADAM17 inhibition, counter-screen for ADAM10 exosite hits; shares compounds with ADAM10 inh; ADAM17 QFRET peptide cleavage, EDANS fluorescence; inhibition, % at 6.95 µM; 2,100 tested, 0.5% active; AID 743214;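 active means mean triplicate inhibition above the solvent-only control wells' mean plus 3 SD, cut at about 12% in these data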;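 further: 0% = DMSO wells and 100% = marimastat wells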
# ADAM10 ctr = counter-screen for ADAM17 exosite inhibitors: inhibitors of human ADAM10 | shares compounds with ADAM17 inh | recombinant ADAM10, EDANS/DABCYL FRET peptide cleavage, 3 h | inhibition, % at 6.95 µM | 2,900 tested, 47% active;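 active means mean inhibition over the triplicate runs exceeds the activity threshold set in the earlier primary screen, cut at about 20% in these data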;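 further: 0% = DMSO wells and 100% = marimastat wells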
# ADAM17 confirm = confirmation of inhibitors of human ADAM17; shares compounds with ADAM17 inh; recombinant ADAM17, EDANS/DABCYL QFRET peptide cleavage; inhibition, % at 6.95 µM; 2,900 tested, 65% active;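 active means mean inhibition across replicates above the hit cutoff set in the primary screen, cut at about 8.5% in these data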;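 further: 0% = DMSO wells and 100% = marimastat wells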
# * marks the source's active call; other numbers are inactive results; · = not tested or not shown.
SMILES,FAS-TE inh,ADAM17 inh,NR3A LBD binder,ADAM10 inh,sPLA2-III inh,ADAM10 confirm,ADAM17 counter,ADAM10 ctr,ADAM17 confirm,others
COC(=O)C1=C(c2ccc(-c3ccccc3)c(F)c2)C[C@@H]2CC[C@H]1N2C(=O)NCCOc1ccccc1Cl,40,17*,-6,28*,-10,7,2,28*,17*,
CCOC(=O)[C@@H]1[C@H]2COc3ccc(Br)cc3[C@H]2N2C(=O)N(c3cccc(C)c3)C(=O)[C@]12C,33,9.3*,2,23*,-10,·,·,30*,19*,
O=C1CC23c4ccccc4N4C(=O)CC5OCC=C6CN1C2CC6C5C43 (stereo unspecified),-7,2,0,11,6,·,·,·,·,
OCCN1C2CCC1CC(O)(c1ccc(F)cc1)C2 (stereo unspecified),-9,-2,1,-2,-4,·,·,·,·,
O=C1NCN(c2ccccc2)C12CCN(C(c1cccs1)c1nnnn1-c1ccc3c(c1)OCCO3)CC2 (stereo unspecified),62*,9.0*,·,20,-8,·,·,29*,13*,FAS-TE conf=22
N=C(N)c1c(O)n(C2CCCCC2)c(=O)n(C2CCCCC2)c1=O,23,9.6*,18*,17,2,·,·,52*,24*,
O=c1c(C=NCc2cccs2)c(O)n(C2CCCCC2)c(=O)n1C1CCCCC1,29,3,-4,4,8,·,·,·,·,
COc1cccc(NP(=O)(Oc2ccccc2Cl)Oc2ccccc2Cl)c1,33,10*,-7,23*,-37,8,3,45*,18*,
COC(=O)C1=C(c2ccc(Cl)c(C(F)(F)F)c2)C[C@@H]2CC[C@H]1N2C(=O)N1CCC(O)(c2ccc(Cl)cc2)CC1,17,9.5*,-4,19,-15,·,·,16,8.8*,
N#Cc1ccc2nc(-c3ccc(CN4CCC(n5nnc6ccccc65)CC4)cc3)c(-c3ccccc3)nc2c1,·,-13,·,-49,6,·,·,·,·,
COC(=O)C1=C(c2cc3ccccc3s2)C[C@@H]2CC[C@H]1N2C(=O)NCc1ccc(C(F)(F)F)cc1,38,12*,-6,24*,-23,6,2,15,12*,
Cc1ccc(NP(=O)(Oc2ccccc2F)Oc2ccccc2F)cc1,28,3,-13,21*,-18,1,0,·,·,
O=[N+]([O-])NC1=NCCN1Cc1ccc(Cl)nc1,0,-7,-1,-1,2,·,·,·,·,
O=c1[nH]c2ccccc2n1C1CCN(C(c2ccccc2)c2nnnn2-c2ccc3c(c2)OCCO3)CC1 (stereo unspecified),40,11*,·,18,-12,·,·,38*,23*,
COc1cccc(NP(=O)(Oc2ccccc2)Oc2ccccc2)c1,10,7,1,14,-45,·,·,·,·,
CCC1C(c2ccccc2)NC(c2ccccc2)CC1(O)c1ccc(F)cc1 (stereo unspecified),28,5,-1,21*,-2,4,1,·,·,
O=c1oc2ccccc2c(O)c1[C@H]1c2ccc(O)cc2Oc2c1c(=O)oc1ccccc21,-2,-5,1,3,-15,·,·,·,·,
COC(=O)C1=C(c2ccc(-c3ccccc3)c(F)c2)C[C@@H]2CC[C@H]1N2C(=O)NCCO,-11,1,-3,7,0,·,·,·,·,
CS(=O)(=O)c1ccc(C2=C(CNC(=O)c3nccs3)[C@H]3CC[C@@H](C2)N3Cc2ccco2)cc1,-6,0,·,-3,-1,·,·,·,·,
COC(=O)C1=C(c2ccccc2OCc2ccccc2)C[C@@H]2CC[C@H]1N2C(=O)NCCc1ccc(F)cc1,18,10.0*,-1,21*,-14,4,2,16,7,
CCN(CCNc1ccc([N+](=O)[O-])c2cccnc12)S(=O)(=O)c1ccc(Cl)cc1,21,7,-1,22*,-16,5,1,·,·,
N#Cc1ccc(NC(=S)N2Cc3ccccc3-n3nncc3C2)cc1,-8,1,·,-1,0,·,·,·,·,
CCC(c1nnnn1-c1ccc2c(c1)OCCO2)N1CCC(n2c(=O)[nH]c3ccccc32)CC1 (stereo unspecified),4,0,·,4,-8,·,·,·,·,
CCc1ccc(NP(=O)(Oc2ccccc2F)Oc2ccccc2F)cc1,34,12*,-7,26*,-35,6,2,35*,20*,
Cc1cccc(OCC(=O)N2CCN(Cc3ccncc3)CC2)c1,-10,11*,2,5,4,·,·,-8,0,
SMILES,FAS-TE inh,ADAM17 inh,NR3A LBD binder,ADAM10 inh,sPLA2-III inh,ADAM10 confirm,ADAM17 counter,ADAM10 ctr,ADAM17 confirm,others
CCOC(=O)[C@]12Cc3ccc4ccccc4c3[C@H]1N(Cc1ccccc1)C(=O)c1ccccc12,46,6,·,-4,0,·,·,·,·,
CCC(c1nnnn1C1CCCCC1)N1CCC2(CC1)C(=O)NCN2c1ccccc1 (stereo unspecified),-4,-2,·,-13,10,·,·,·,·,
CCCNC(=O)N1[C@H]2CC[C@@H]1C(C(=O)OC)=C(c1ccc(-c3ccccc3)c(F)c1)C2,7,16*,-1,26*,-12,0,0,19,10*,
COC(=O)C1=C(c2ccc(F)cc2OCc2ccccc2)C[C@@H]2CC[C@H]1N2C(=O)NCc1ccccc1,23,0,6,18,-9,·,·,·,·,
S=C(NCCc1ccccc1)N1Cc2cc(N3CCCCC3)ccc2-n2nncc2C1,27,2,·,2,3,·,·,·,·,
COC(=O)C1=C(c2ccc(F)cc2OCc2ccccc2)C[C@@H]2CC[C@H]1N2C(=O)NCc1ccccc1OC,23,15*,-9,28*,-11,4,2,21*,13*,
CCOC(=O)[C@]12Cc3cc(C)ccc3[C@H]1N(C)C(=O)c1cc(OC)ccc12,28,5,·,9,7,·,·,·,·,
Cc1ccc(NP(=O)(Nc2ccc(C)cc2)Oc2ccccc2)cc1,15,1,0,11,-12,·,·,·,·,
Cc1nc2ccc(Br)cc2c(=O)n1-c1ccc([N+](=O)[O-])c(C(F)(F)F)c1,10,5,-4,23*,-6,1,0,·,·,
CCC(=Nc1cc(OC)ccc1OC)c1c(O)[nH]c(=O)[nH]c1=O,-10,1,0,21*,7,2,0,·,·,
